Screening results (PubChem)
Sampled rows, rich in hits. Any-hit rate of the full collection: about 9.2%.
FLuc modulator – firefly luciferase modulation, counter-screen for miR-21 project. purified FLuc, Km substrates, luminescence inhibition. Potency, µM (titrated, usually from 57.5 µM), for inactives: at the top dose activity change, negative = inhibition, usual class: inhibitors. 360,000 tested, 6.9% active. AID 588342;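 also: plate controls were vehicle for no effect and reference inhibitor for full effect; nearly all actives have a fitted effect of over 55% in size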
Target sequence (P08659 whole entry, looked up): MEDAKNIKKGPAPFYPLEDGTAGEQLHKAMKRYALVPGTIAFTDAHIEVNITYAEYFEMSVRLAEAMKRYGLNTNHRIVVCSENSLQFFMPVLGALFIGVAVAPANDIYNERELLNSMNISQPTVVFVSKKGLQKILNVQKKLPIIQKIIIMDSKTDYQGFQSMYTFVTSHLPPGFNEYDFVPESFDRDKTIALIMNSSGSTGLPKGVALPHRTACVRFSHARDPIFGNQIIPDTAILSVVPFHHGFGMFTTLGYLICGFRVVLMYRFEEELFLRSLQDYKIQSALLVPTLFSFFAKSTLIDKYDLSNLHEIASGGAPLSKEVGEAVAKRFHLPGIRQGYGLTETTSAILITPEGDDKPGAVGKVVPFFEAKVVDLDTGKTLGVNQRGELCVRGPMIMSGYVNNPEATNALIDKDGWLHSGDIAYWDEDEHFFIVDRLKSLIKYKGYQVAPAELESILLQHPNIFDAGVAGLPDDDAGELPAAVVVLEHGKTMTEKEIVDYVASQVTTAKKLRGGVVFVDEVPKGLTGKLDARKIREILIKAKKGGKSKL
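Biochemical qHTS of compounds, final roughly 60 µM downward over six points, against 10 nM purified firefly luciferase using Km concentrations of substrates (10 uM D-luciferin, 10 uM ATP) in Tris acetate pH 7.5 buffer; luminescence output.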
ELG1 genotox – genotoxicity induction in ELG1-luciferase HEK293T cells | HEK293T ELG1-luciferase reporter, luminescence, 16 h | Potency, µM (doses to about 46 µM), for inactives: at the highest dose activity change, positive = activation, hits mostly activators | 330,000 tested, 1.3% active | AID 504466; also: % of control where 0% means no effect; nearly all actives have a fitted effect of over 60% in size
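Luminescence read-out: rising ELG1-luciferase signal, reflecting elevated ELG1 protein under genetic stress, flags genotoxic compounds. Cells were treated for 16 hr at 37 °C before ONE-Glo detection.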
NPC1 prom act – activators of NPC1 promoter; 320,000 tested, 2.4% active; Huh7 NPC1 promoter luciferase reporter, 24 h; AID 485313; Potency, µM (top dose mostly 9.22 µM), inactives show top-dose activation, most hits filed as activators; also: % of control where 0% means no effect; nearly all actives have a fitted effect of over 60% in size
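Quantitative HTS used a cell-based reporter: Huh7 cells stably bearing the NPC1 promoter upstream of luciferase were treated with compounds for 24 h, and promoter activation was read as luminescence.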
ELG1 repair inh – inhibitors of ELG1-dependent DNA repair in HEK293T cells | AID 504467 | Potency, µM (highest dose often 46.1 µM), for the others: at the highest dose activity change, negative = inhibition, actives largely listed as inhibitors | 330,000 tested, 2.3% active | HEK293T ELG1-luciferase reporter, luminescence, 16 h; DNA damage induced by 5-fluorouridine; also: % is scaled to controls: 0 for no effect and ±100 for the full control effect; nearly all actives have a fitted effect of over 55% in size
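HEK293T cells expressing luciferase-tagged ELG1 (2,000/well) received 5-Fluorouridine plus compound or DMSO for 16 hr at 37 °C. Luciferase was read by ONE-Glo luminescence after 30 min at room temperature.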
Rab9 promoter act – activates the Rab9 promoter; Huh7 Rab9 promoter-luciferase reporter, luminescence, 24 h; Potency, µM (highest dose often 9.22 µM), inactives show at the top dose activation, negative = inhibition, actives largely listed as activators; 320,000 tested, 2.8% active; AID 485297; also: % of control where 0% means no effect; nearly all actives have a fitted effect of over 60% in size
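Luminescence from Amplite-detected luciferase (10 minutes, ambient) reports Rab9 promoter activation. Before that, stable Rab9-luciferase Huh7 cells (1500/well, reduced-serum OP-MEM I plus 10% FBS) were exposed to compound for 24 hours at 37C.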
SMN2 splice up – SMN2 splice variant enhancement | HEK293 SMN2-luciferase splicing reporter, luminescence, 30-36 h | AID 1458 | 210,000 tested, 2.8% active | Potency, µM (doses to about 46.1 µM), for inactives: at the highest dose activity change, positive = activation, usual class: activators; also: % of control where 0% means no effect; nearly all actives have a fitted effect of over 55% in size
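qHTS luciferase splicing reporter: luminescence rises when SMN2 exon 7 is included in transfected HEK293 cells. Compound exposure lasted 30-36 h at 37C, with 4.5 mM final sodium butyrate as control, followed by a ONE-Glo read.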
The depositor's hits bear a star; ? = inconclusive; . = no result given; [ ] = dose if it differs, or a comment. Calls follow the shape of the dose curve; as a rule, active = well fitted curve in the direction sought with a large enough effect; inconclusive = small, poorly fitted or top-dose-only effect, or another doubt; inactive = no such curve, though single readings can be large; an effect the other way counts as inactive or inconclusive. Potency is read from the fitted curve at half-maximal effect.

SMILES	FLuc modulator	ELG1 genotox	NPC1 prom act	ELG1 repair inh	Rab9 promoter act	SMN2 splice up
CCOC(=O)C1(N(CC)CC)Sc2cc(C)ccc2NC1=O (stereo not given)	-2%	-1%	-5%	-21%	1%	-42%
CCOc1cc(/C=N/NC(=O)c2ccc(NC(=O)C3CC3)cc2)ccc1O	?	-5%	0%	-13%	18%	.
COc1ccc(-n2c(C)cc(C(=O)NC3CCCCC3)c2C)cc1	13µM*	26%	?	?	3.5µM*	?
Cc1nn(-c2ccc([N+](=O)[O-])cc2)c2c1C(c1cccc(Br)c1)N1C(=N2)C(=O)Nc2ccccc21 (stereo not given)	-1%	-8%	-15%	?	-17%	-1%
c1ccc(C2CC(c3ccccc3)n3c(nc4ccccc43)N2)cc1 (stereo not given)	0%	6%	-3%	26%	-13%	19%
COc1ccc(OC)c(NC(=O)Nc2ccc3c(c2)OCO3)c1	27µM*	0%	4%	0%	8%	.
COc1ccc(-c2nc(-c3ccccc3OC)no2)cc1OC	15µM*	11%	3.5µM*	?	?	?
OC(COc1ccc(CN2CCCCO2)cc1)CN1CCCCC1 (stereo not given)	1%	0%	0%	12%	-6%	.
COc1ccc(-n2nc(C(=O)NCC(=O)NCCc3ccc(OC)c(OC)c3)c3ccccc3c2=O)cc1	-1%	-13%	-8%	16µM*	2%	.
O=C(NC(=S)NCCC1=CCCCC1)c1ccc(Br)o1	?	12%	21%	?	?	26%
Cc1oc(C(C)(C)C)cc1C(=O)Nc1cccc(/C=C/C(=O)O)c1	12µM*	10%	-3%	7%	-19%	0%
CC(=O)Nc1ccc(Nc2cc(C)c3ccccc3n2)cc1	?	-5%	1%	2%	10%	.
Cc1ccc2c(c1)-c1c(cnn1CC(=O)N1CCN(c3cccc(C(F)(F)F)c3)CC1)CO2	-9%	.	.	.	.	1%
COc1ccc(Nc2nc(N)nc(SCc3nnc(C)s3)n2)cc1	24µM*	?	26%	?	?	?
O=C(NC1CCCCC1)c1cc2ccccc2cc1O	17µM*	4%	?	22%	22%	.
CC(NC(=O)COc1ccccc1Cl)c1ccccc1 (stereo not given)	3%	-7%	0%	-29%	-5%	.
CN(Cc1nccn1C)C(=O)CC1C(=O)NCCN1CC(c1ccccc1)c1ccccc1 (stereo not given)	1%	-1%	0%	0%	-1%	-3%
O=C(CSc1n[nH]c(-c2ccc(Br)cc2)n1)NC1CCCC1	.	0%	.	?	.	.
CCc1nc2ccccc2n1CCCCOc1ccccc1C	?	.	.	.	.	-28%
COc1ccc(/C=N/NC(=S)Nc2ccccc2)cc1	11µM*	?	?	?	4µM*	10µM*
Cc1cccc(NC(=O)CSc2nnc3c4ccccc4n(C)c3n2)c1	-1%	.	.	.	.	-12%
Cc1ccc(O)c(C(=O)c2cnn(-c3ccccc3)c2)c1	?	?	-1%	?	3%	.
Cc1ccc(C(=O)c2coc3ccc(O)cc23)cc1	1.1µM*	?	?	?	20%	.
CCn1ccc(C(=O)Nc2ccccc2Cl)n1	11µM*	8.2µM*	2µM*	?	1.6µM*	.
O=[N+]([O-])c1ccc(/C=N/Nc2nc(-c3ccccc3)c3cc(Br)ccc3n2)o1	-4%	3%	-4%	-14%	11%	-26%
SMILES	FLuc modulator	ELG1 genotox	NPC1 prom act	ELG1 repair inh	Rab9 promoter act	SMN2 splice up
N#CC1CC(c2ccccc2)=NN1c1ccccc1[N+](=O)[O-] (stereo not given)	12µM*	?	?	?	3.5µM*	22µM*
CN1CCN(c2ccc(NC(=O)Cc3ccccc3)cc2)CC1	19µM*	12µM*	?	?	?	17%
CCNC(=S)Nc1ccc(OCc2nc3ccccc3s2)cc1	12µM*	?	3.5µM*	?	4µM*	.
Cc1ccccc1NC(=O)C1CCN(S(=O)(=O)c2ccccc2)CC1	3%	.	.	.	.	.
COc1cccc(C(=O)O/N=C(\N)Cc2ccc(Cl)cc2)c1	?	-2%	1%	1%	-3%	-4%
Cc1ccc(S(=O)(=O)N2CCc3cc(C(=O)NCCc4ccccc4)ccc32)cc1	-7%	.	.	.	.	23%
COc1cccc(CNC(=O)c2ccc(-c3nc(CSc4ccccc4)c(C)o3)cc2)c1	1%	.	.	.	.	.
CN(C)c1cccc(C(=O)Nc2nc3ccccc3[nH]2)c1	0.6µM*	?	0.45µM*	?	0.32µM*	.
COc1ccc(/C=C2/CCc3ccccc3C2=O)cc1OC	3.4µM*	?	3%	?	-2%	-52%
Cc1ccc(S(=O)(=O)Nc2ccc(Cl)cn2)cc1C	3%	-1%	0%	-6%	0%	.
Cc1csc(NC(=O)c2cccnc2)n1	-11%	9%	-2%	?	2%	.
O=C1C(=Cc2ccco2)C(=O)c2ccccc21	13µM*	2%	8%	?	1%	8%
O=C(c1ccc(S(=O)(=O)c2cccc(Cl)c2)c([N+](=O)[O-])c1)N1CCN(c2ccccn2)CC1	6%	-13%	1%	18µM*	-1%	-85%
CC(C)NC(=O)CSc1ncccc1-c1nc2ccccc2[nH]1	?	9%	-1%	?	7%	.
Cc1cc(NC(=O)c2ccccc2F)ccc1-c1nc2ccccc2s1	0.67µM*	.	.	.	.	.
Cc1ccc(C(=O)Nc2ccc(C(=O)O)cc2NC(=O)c2ccc(C)cc2)cc1	21µM*	?	?	?	22%	.
Cc1ccc([N+](=O)[O-])cc1N=Cc1ccc(Br)s1	13µM*	9%	?	?	-1%	?
